B1: VH:VL chains; a variant is named by its letters at X, in order (parent)
chain 1: QVQLVQSGAEVKKPGASVKVSCKASGYTFTDYXMHWVRQAPGQGLEWMGXVNPNXXXTTYNQKFEGRVTMTTDTSTSTAYMELRSLRSDDTAVYYCARXNXLDXWGQGTTVTVSS
chain 2: DIQMTQSPSSLSASVGDRVTITCSVSSSVSSIYLHWYQQKPGKAPKLLIYSTSNLASGVPSRFSGSGSGTDFTLTISSLQPEDFATYYCQVYSGYPLTFGGGTKVEIK

This is one part of the list. How many sequences the whole screen found active is unknown.

Variants of B1 are the subject of this experiment. In words: yeast display scFab, FACS + sequencing. The conditions noted are these: with MET. The procedure, abridged: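 Heavy-chain CDR mutant scFab yeast surface library, enriched by two magnetic rounds on HGFR-Fc-coated Protein A beads and then by FACS. Cells were labelled with 1 nM HGFR-Fc in PBSB with 1% milk and anti-Myc for 3 h at room temperature, and the top 50% antigen-positive cells were gated. Round-3 sorted and input populations were deep sequenced in two replicates. Antigen binding call: positive if a sequence occurred in both antigen-positive samples, negative if it occurred only in input.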
As for SEGRGDGA, the antigen binding call is given as “no binding”.

Consider AKTKSDGV, for which the antigen binding call was “no binding”.

With ATGGDSGD, the antigen binding call is “no binding”.

In the case of YAGRGDGA, the antigen binding call is “no binding”.

Turning to VEGRGDGA, the antigen binding call is listed as “no binding”.

For YKGRGVGA, the antigen binding call is “binds”.

For the variant VKGRGVGA, the antigen binding call was “binds”.

As to AKGRGDGA, the antigen binding call was “no binding”.

For the variant VRGGGDGY, the antigen binding call is reported as “binds”.

Regarding VRARGDGY, the antigen binding call is recorded as “binds”.

Take VRGGSDGY: the antigen binding call is “binds”.

As for VTGGGDGS, the antigen binding call was “no binding”.

Take VAGTGDGY: the antigen binding call is on record as “no binding”.

For ARERGDGY, the antigen binding call is “no binding”.

Turning to VTGGDDGY, the antigen binding call is reported as “no binding”.

In the case of VEARGDGA, the antigen binding call is given as “no binding”.

Turning to VRGGDDGV, the antigen binding call is “no binding”.

In the case of DAERTDGV, the antigen binding call is given as “no binding”.

Take AEAGADVV: the antigen binding call is “no binding”.

Regarding YAREGSGA, the antigen binding call is on record as “no binding”.

On to YRREGSLA, for which the antigen binding call is reported as “binds”.

In the case of YTREGAVA, the antigen binding call is “no binding”.

For the variant YRRRGALA, the antigen binding call is “binds”.

With VTEGGALA, the antigen binding call was “no binding”.

In the case of VRRRGALA, the antigen binding call is reported as “binds”.

On to YRRRGSLA, for which the antigen binding call was “binds”.

VAEKGALA: the antigen binding call is “no binding”.

In the case of VKGRADSV, the antigen binding call is given as “no binding”.

In the case of YRRGGALA, the antigen binding call was “binds”.

YREETSGA: the antigen binding call is recorded as “no binding”.

In the case of YRRRSSLA, the antigen binding call is recorded as “binds”.

FRAGGSGA: the antigen binding call is listed as “binds”.

Turning to FRAGGAGA, the antigen binding call is “binds”.

Turning to FRARGSGA, the antigen binding call is reported as “binds”.

As for FEAGDSGA, the antigen binding call is “no binding”.

As to FKAGGSGA, the antigen binding call was “no binding”.

ARARGSGA: the antigen binding call is reported as “no binding”.

Turning to FAARDSGA, the antigen binding call is reported as “no binding”.

Consider FRARGAGA, for which the antigen binding call is listed as “binds”.

On to DKGEGDLA, for which the antigen binding call is given as “no binding”.

As for VEEEGSGA, the antigen binding call was “no binding”.

Consider YKREGSAV, for which the antigen binding call is recorded as “no binding”.

YRRGGSAV: the antigen binding call is reported as “binds”.

In the case of YRRGSSAV, the antigen binding call is on record as “binds”.

Regarding YRREGSAV, the antigen binding call is on record as “binds”.

As to YRREGSVV, the antigen binding call is listed as “binds”.

DRRGSDAV: the antigen binding call is reported as “no binding”.

VATRAVGA: the antigen binding call is listed as “no binding”.

Consider VKGRSDAS, for which the antigen binding call was “no binding”.

Consider DTGGGDAA, for which the antigen binding call is given as “no binding”.

On to VTTKSSAV, for which the antigen binding call is recorded as “no binding”.

Regarding FRRGSSAV, the antigen binding call was “binds”.

With VRRGSDGV, the antigen binding call was “no binding”.

Consider VRRGSSAV, for which the antigen binding call is “binds”.

For the variant FTREASAV, the antigen binding call was “no binding”.

With VRTEDDWY, the antigen binding call is given as “no binding”.

On to SEEEGDVA, for which the antigen binding call is “no binding”.

With YTTGGDVA, the antigen binding call was “no binding”.

As for VTAGDDGS, the antigen binding call is reported as “no binding”.

Regarding DTTGSDVF, the antigen binding call was “no binding”.

On to YRTRSSAV, for which the antigen binding call was “binds”.

On to YRTRSAAV, for which the antigen binding call is “binds”.

For the variant YRRRGSSF, the antigen binding call is listed as “binds”.

In the case of YRRRGASF, the antigen binding call is “binds”.

As to STGGNDAD, the antigen binding call was “no binding”.

As to YKGKGFGA, the antigen binding call is “no binding”.

As to YKGKGSLA, the antigen binding call is listed as “binds”.

Take YKGEGDLA: the antigen binding call was “no binding”.

As for YKAGGALA, the antigen binding call is reported as “binds”.

For YKGKGALA, the antigen binding call is on record as “binds”.

With YKAGGFGA, the antigen binding call is recorded as “no binding”.

In the case of FAAETDVF, the antigen binding call is listed as “no binding”.

As to AARADDWD, the antigen binding call was “no binding”.

With DTGEDDVY, the antigen binding call was “no binding”.

For SAGEGSLV, the antigen binding call is given as “no binding”.

For DRAETDVY, the antigen binding call is “no binding”.

For the variant SAAGGASD chain 1 L45S, the antigen binding call was “no binding”.

For the variant YTTKSDGV, the antigen binding call was “no binding”.

For VTGTGDGA, the antigen binding call is recorded as “no binding”.

Consider STGGDDGA, for which the antigen binding call is recorded as “no binding”.

Consider FARAAALD, for which the antigen binding call is “no binding”.

For the variant FRRGGSLD, the antigen binding call is reported as “binds”.

With FRRGGALD, the antigen binding call was “binds”.

On to YRRGGALD, for which the antigen binding call is listed as “binds”.

In the case of DARGGSLD, the antigen binding call was “no binding”.

Turning to YARGGDLD, the antigen binding call is on record as “no binding”.

Consider FREGGALD, for which the antigen binding call is given as “binds”.

In the case of VEKEGDGA, the antigen binding call is “no binding”.

With AKAGSYGV, the antigen binding call is “no binding”.

With FRAEGSLD, the antigen binding call was “binds”.

With ATGRASLD, the antigen binding call is reported as “no binding”.

Turning to FRGGGSLD, the antigen binding call is recorded as “binds”.

With FRKGGSLD, the antigen binding call is “binds”.

For ARRGSSLD, the antigen binding call is reported as “binds”.

As for FRGGGDWD, the antigen binding call is “no binding”.

Consider YTEGDDWY, for which the antigen binding call is on record as “no binding”.

On to SEARSDGF, for which the antigen binding call is recorded as “no binding”.

On to DAKENDVA, for which the antigen binding call is recorded as “no binding”.

On to YTGGDDVD, for which the antigen binding call is listed as “no binding”.

As to FRKGTALD, the antigen binding call was “binds”.

As for FRGKGSLA, the antigen binding call was “binds”.

As for FRTKSDLA, the antigen binding call is listed as “no binding”.

For FRGKGSGA, the antigen binding call is “binds”.

As to FREKGDLA, the antigen binding call is reported as “binds”.

In the case of VKEKGDLA, the antigen binding call is “no binding”.

As for FKGKGFGA, the antigen binding call was “no binding”.

On to FKGKGSGA, for which the antigen binding call is given as “no binding”.

On to FRGKGAGA, for which the antigen binding call is “binds”.

The record behind these values is the emibetuzumab library of Makowski et al. (2022).
